Assay outcomes as filed in PubChem BioAssay.
An excerpt weighted towards active compounds, which were near 21% of everything screened.
IL-1B inflam inh = inhibitors of inflammasome signaling (IL-1 beta secretion); THP-1 LPS/ATP IL-1B secretion, AlphaLISA, 16 h; stronger effect = lower value; activity change, % at 57.5 µM; 4.7% of 360,000 active; AID 743279; in the data active means activity change below about -50%; inconclusive means mostly about -30% to -49%
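Secreted IL-1B measured by AlphaLISA bead assay after 16 h compound exposure of THP-1 cells; compounds (final up to 57.5 uM) added 1 h before LPS (250 ng/mL) and ATP (1.25 mM) stimulation; lower signal means less secretion.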
DT40 TDP1 CPT = growth inhibition of DT40 Tdp1-/-;hTDP1 cells with camptothecin (screen for TDP1 inhibitors); AID 686979; 12% of 420,000 active; Potency, µM (doses to about 46.2 µM), for inactives: at the highest dose activity change, negative = growth inhibition, usual class: inhibitors; chicken DT40 Tdp1-/-;hTDP1 cells + 20 nM CPT, ATP luminescence, 48 h; further: potency means the concentration at half of the fitted maximal effect; nearly all actives have a fitted effect of over 55% in size
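Chicken DT40 Tdp1-/- cells complemented with human TDP1, 400 cells/well, exposed to compounds plus 20 nM camptothecin for at least 48 h at 37 C; viability read as ATP content by CellTiter-Glo luminescence.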
DT40 TDP1 no CPT = qHTS for Inhibitors of human tyrosyl-DNA phosphodiesterase 1 (TDP1): qHTS in cells in absence of CPT; Potency, µM (highest dose often 46.2 µM), for inactives: top-dose activity change, negative = growth inhibition, most hits filed as inhibitors; 15% of 420,000 active; DT40 Tdp1-/- hTDP1 cells, no CPT, ATP luminescence, 48 h; AID 686978, 2013; further: potency means the concentration at half of the fitted maximal effect; nearly all actives have a fitted effect of over 55% in size
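DT40 Tdp1-/-;hTDP1 cells, no CPT (DMSO vehicle only), 400 cells/well; compounds pin-transferred; ≥48 hr, 37 °C; CellTiter-Glo 30 min RT dark, luminescence read.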
VP16 counter = counter-screen for ROR gamma inhibitors: Gal4-VP16 reporter; Drosophila S2 Gal4-VP16 UAS-luciferase, luminescence, 20 h; Potency, µM (titrated, usually from 53.6 µM), inactives show at the top dose activity, negative = inhibition, usual class: inhibitors; 3.5% of 310,000 active;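 further: Gal4-VP16 expression switched on by copper sulfate through the metallothionein promoter; potency means the concentration at half of the fitted maximal effect; nearly all actives have a fitted effect of over 50% in size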
ELG1 DNA repair = ELG1-dependent DNA repair inhibition; 2.3% of 330,000 active; Potency, µM (doses to about 46.1 µM), for the others: at the top dose activity change, negative = inhibition, usual class: inhibitors; AID 504467; HEK293T ELG1-luciferase reporter, luminescence, 16 h; DNA damage induced by 5-fluorouridine; further: potency means the concentration at half of the fitted maximal effect; nearly all actives have a fitted effect of over 55% in size
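DMSO vehicle served as the neutral condition. Each well held 2,000 cells given 5-fluorouridine plus compound; after 16 hr at 37 °C/5% CO2, ONE-Glo was added and luciferase measured 30 min later.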
RORgamma inh = blocks mouse ROR gamma transcriptional activity; Potency, µM (series often up to 53.6 µM), inactives show top-dose activity change, negative = inhibition, hits mostly inhibitors; AID 2551; Drosophila S2 Gal4-RORgamma UAS-luciferase reporter, 20 h; P51450; 5.4% of 310,000 active; further: potency means the concentration at half of the fitted maximal effect; nearly all actives have a fitted effect of over 60% in size
Target sequence (P51450 whole entry, looked up, the tested form may be a part): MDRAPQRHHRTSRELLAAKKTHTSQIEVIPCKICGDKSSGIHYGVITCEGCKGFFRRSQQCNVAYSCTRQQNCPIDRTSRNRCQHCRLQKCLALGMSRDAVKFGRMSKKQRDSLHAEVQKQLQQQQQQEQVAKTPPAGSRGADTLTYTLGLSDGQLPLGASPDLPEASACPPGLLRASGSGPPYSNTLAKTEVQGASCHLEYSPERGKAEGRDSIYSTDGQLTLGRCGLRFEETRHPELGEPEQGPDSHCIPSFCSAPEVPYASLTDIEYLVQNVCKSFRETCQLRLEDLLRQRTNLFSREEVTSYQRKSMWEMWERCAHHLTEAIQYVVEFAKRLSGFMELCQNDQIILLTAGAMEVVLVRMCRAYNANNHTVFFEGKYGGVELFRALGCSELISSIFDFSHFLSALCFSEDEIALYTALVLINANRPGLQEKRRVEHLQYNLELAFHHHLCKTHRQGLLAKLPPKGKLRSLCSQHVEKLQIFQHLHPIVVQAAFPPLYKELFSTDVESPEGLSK
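Schneider cells (Drosophila), stable Gal4 DBD–ROR gamma + UAS-luc; 1 hr cmpd preincubation; Cu2+ induction 700 uM final; 20 hr ambient; luminescence.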
Starred values were filed as active, the others as inactive; [ ] = another dose, or the depositor's remark. Unless noted, the call rests on the fitted dose curve; in most records, active means well fitted curve in the direction sought with a large enough effect; inconclusive means small, poorly fitted or top-dose-only effect, or another doubt; inactive means no such curve, though single readings can be large; an effect the other way counts as inactive or inconclusive. On the % scale 0 is the no-effect control and ±100 the full control effect.

`COc1cc2cc(OC(C)=O)c3cc4c(cc3c2c(OC)c1OC)OCO4` gave IL-1B inflam inh 13, DT40 TDP1 CPT -6% and DT40 TDP1 no CPT -2%.
Screening CC(C)C(=O)Nc1ccc(NC(=S)NC(=O)c2ccccc2F)cc1 returned IL-1B inflam inh -12, DT40 TDP1 CPT -25%, DT40 TDP1 no CPT -14%, VP16 counter 2%, ELG1 DNA repair -9% and RORgamma inh 13%.
CC1=CC(=O)O[C@@H]1[C@@]1(C)C[C@H]2OC(=O)C[C@H]3[C@@H](C)C(=O)C(O)=C1[C@@]23CO was read as IL-1B inflam inh 10, DT40 TDP1 CPT 5%, DT40 TDP1 no CPT 5% and ELG1 DNA repair 18µM*.
O=C(N/N=C/c1ccccn1)c1ccc(NC(=O)c2ccccc2Cl)cc1 was read as IL-1B inflam inh -14, DT40 TDP1 CPT -27%, DT40 TDP1 no CPT inconclusive, VP16 counter 2%, ELG1 DNA repair -13% and RORgamma inh -19%.
Screening O=C1CC(c2cccc(O)c2)c2c(nc(SCc3ccccc3F)[nH]c2=O)N1 (stereo not given) returned DT40 TDP1 CPT -12% and DT40 TDP1 no CPT -10%.
`CCCc1nc2cc(C)c(Br)c(C)n2c1CC1CCCCC1` gave IL-1B inflam inh inconclusive, DT40 TDP1 CPT 4.1µM* and DT40 TDP1 no CPT 2.9µM*.
CC(C)[C@@H](C(=O)NC1CC1)N1C(=O)N2CCc3c([nH]c4ccccc34)[C@@]2(C)C1=O was read as IL-1B inflam inh 21, DT40 TDP1 CPT inconclusive, DT40 TDP1 no CPT -28%, VP16 counter 3%, ELG1 DNA repair inconclusive and RORgamma inh -10%.
`O=C(NC(c1ccccc1)c1ccc2ccccc2n1)C1CCN(Cc2ccc(Cl)c(Cl)c2)CC1` (stereo not given) gave IL-1B inflam inh inconclusive, DT40 TDP1 CPT inconclusive and DT40 TDP1 no CPT 15µM*.
CC(=O)Nc1cc2c(cc1[N+](=O)[O-])-c1ccccc1C2O (stereo not given) was read as IL-1B inflam inh inconclusive, DT40 TDP1 CPT inconclusive and DT40 TDP1 no CPT 12µM*.
For CCOCc1c(C(=O)Nc2cc(OCC)c(N3CCOCC3)cc2OCC)oc2ccccc12 the results were IL-1B inflam inh 27, DT40 TDP1 CPT inconclusive, DT40 TDP1 no CPT inconclusive, VP16 counter -7%, ELG1 DNA repair 13µM* and RORgamma inh 0%.
`O=C(C1CCCN(S(=O)(=O)c2cccc3nsnc23)C1)N1CCc2ccccc2C1` (stereo not given) gave IL-1B inflam inh inconclusive, DT40 TDP1 CPT inconclusive, DT40 TDP1 no CPT 23µM*, VP16 counter -1%, ELG1 DNA repair 16µM* and RORgamma inh 40%.
For CCCc1cc2c(=O)c(-c3ccc4c(c3)OCCO4)c(C)oc2cc1OS(C)(=O)=O the results were IL-1B inflam inh -11, DT40 TDP1 CPT 18µM*, DT40 TDP1 no CPT 23µM*, VP16 counter -27%, ELG1 DNA repair 13µM* and RORgamma inh -9%.
`COc1ccc(NS(=O)(=O)c2ccc3c(c2)n(C)c(=O)c(=O)n3C)cc1Cl` gave DT40 TDP1 CPT -12% and DT40 TDP1 no CPT inconclusive.
Screening CCOC(=O)c1cc(-c2ccccc2)sc1NC(=O)C(C)OC(=O)c1ccncc1 (stereo not given) returned IL-1B inflam inh -15, DT40 TDP1 CPT 23µM*, DT40 TDP1 no CPT 18µM*, VP16 counter -19%, ELG1 DNA repair inconclusive and RORgamma inh -9%.
Screening Cc1ccc(OC(=O)COc2ccccc2C)cc1 returned IL-1B inflam inh 30, DT40 TDP1 CPT 8%, DT40 TDP1 no CPT 23%, VP16 counter -4%, ELG1 DNA repair 4% and RORgamma inh -10%.
`CC(C)N(C)S(=O)(=O)c1ccc(NC(=O)C2=COCCO2)cc1` gave IL-1B inflam inh -3, DT40 TDP1 CPT -17%, DT40 TDP1 no CPT 8% and ELG1 DNA repair inconclusive.
CC(=O)c1ccc(NC(=S)N2CCC(Cc3ccccc3)CC2)cc1 was read as IL-1B inflam inh -79*, DT40 TDP1 CPT -21%, DT40 TDP1 no CPT inconclusive, VP16 counter -4%, ELG1 DNA repair 0% and RORgamma inh 20%.
Screening COC(=O)c1ccc(C2NC(c3ccc4c(c3)OCO4)=CC(c3ccccc3O)N2)cc1 (stereo not given) returned DT40 TDP1 CPT 7.1µM* and DT40 TDP1 no CPT 6.3µM*.
For OCCN1CCN(c2nc(-c3ccccc3)c3cc(Cl)ccc3n2)CC1 the results were IL-1B inflam inh -52*, DT40 TDP1 CPT inconclusive, DT40 TDP1 no CPT 23µM*, VP16 counter -7%, ELG1 DNA repair 8% and RORgamma inh -4%.
C#CCOCCOCCOCCNc1nc(N2CCOCC2)nc(N2CCN(C(=O)[C@H](CO)n3cc([C@@H](N)C(C)C)nn3)CC2)n1 was read as IL-1B inflam inh 2, DT40 TDP1 CPT 0%, DT40 TDP1 no CPT -14% and ELG1 DNA repair inconclusive.
Screening CC1(C)OC(=O)C2(Cc3ccc(Cl)cc3N3CCCCC32)C(=O)O1 (stereo not given) returned DT40 TDP1 CPT 4% and DT40 TDP1 no CPT -20%.
Cc1ccc(NC(=O)Cn2c(=O)n(CCc3ccccc3)c(=O)c3sc4ccccc4c32)cc1C was read as DT40 TDP1 CPT -2% and DT40 TDP1 no CPT -7%.
Cc1ccc2nc(-c3cccc(N)c3)oc2c1 was read as IL-1B inflam inh -7, DT40 TDP1 CPT 1%, DT40 TDP1 no CPT -16%, VP16 counter 4%, ELG1 DNA repair inconclusive and RORgamma inh 9%.
`COc1ccc(CCNCC(O)COc2cccc(C(C)=O)c2)cc1OC` (stereo not given) gave IL-1B inflam inh -6, DT40 TDP1 CPT -13%, DT40 TDP1 no CPT inconclusive, VP16 counter 2%, ELG1 DNA repair inconclusive and RORgamma inh -2%.
`COc1ccccc1N1CCN(C(=O)c2cc3c(=O)n(C)c4ccccc4c3s2)CC1` gave DT40 TDP1 CPT inconclusive and DT40 TDP1 no CPT 26µM*.
Screening Cc1ccccc1CN1CCN(Cc2cc(=O)c3ccccc3[nH]2)CC1CCO (stereo not given) returned IL-1B inflam inh 19, DT40 TDP1 CPT -19%, DT40 TDP1 no CPT -27%, VP16 counter -12%, ELG1 DNA repair inconclusive and RORgamma inh -7%.
`CCCCNC(=O)C(NC(=O)c1cccs1)C(=O)c1ccccc1` (stereo not given) gave IL-1B inflam inh 5, DT40 TDP1 CPT -2% and DT40 TDP1 no CPT 1%.
